These results are taken from ChEMBL document CHEMBL1961873, “Compounds: GSK PKIS; Assays: Nanosyn kinase panel” (2012).

Structures are written as SMILES.

The target in experiment [1] is Glycogen synthase kinase-3 beta (Homo sapiens) (UniProt P49841). The conditions noted are these: at 1 µM.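 Further: reported values are mean percent inhibition of GSK3B.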
Experiment [2] addresses Homeodomain-interacting protein kinase 1 (Homo sapiens) (UniProt Q86Z02). The conditions noted are these: at 0.1 µM.
For experiment [3] the target is unchanged. To be noted: at 1 µM.
Experiment [4] concerns the target T1, Homeodomain-interacting protein kinase 4 (Homo sapiens) (UniProt Q8NE63).
T1 sequence (whole entry): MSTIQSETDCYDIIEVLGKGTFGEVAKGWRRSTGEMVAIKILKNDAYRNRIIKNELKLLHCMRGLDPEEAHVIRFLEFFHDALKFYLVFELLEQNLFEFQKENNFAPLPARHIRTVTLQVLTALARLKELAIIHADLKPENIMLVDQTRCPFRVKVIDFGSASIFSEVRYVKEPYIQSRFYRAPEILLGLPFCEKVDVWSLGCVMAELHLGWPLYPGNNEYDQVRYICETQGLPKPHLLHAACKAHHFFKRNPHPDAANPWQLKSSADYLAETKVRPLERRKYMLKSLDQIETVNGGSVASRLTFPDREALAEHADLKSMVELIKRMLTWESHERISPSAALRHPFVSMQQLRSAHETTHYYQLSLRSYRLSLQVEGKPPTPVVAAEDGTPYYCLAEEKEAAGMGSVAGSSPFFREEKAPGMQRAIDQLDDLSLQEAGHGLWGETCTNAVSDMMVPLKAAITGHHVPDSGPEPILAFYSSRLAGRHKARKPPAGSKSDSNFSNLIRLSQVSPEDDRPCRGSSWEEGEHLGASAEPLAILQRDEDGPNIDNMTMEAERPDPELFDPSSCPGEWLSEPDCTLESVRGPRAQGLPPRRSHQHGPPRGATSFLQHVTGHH
To be noted: at 0.1 µM.

For experiment [5], the target named is T1, Homeodomain-interacting protein kinase 4 (Homo sapiens). To be noted: at 1 µM.
Experiment [6] has as its target Mitogen-activated protein kinase 9 (Homo sapiens) (UniProt P45984). To be noted: at 0.1 µM.
Experiment [7] has the same target. To be noted: at 1 µM.
In experiment [8] the target is Mitogen-activated protein kinase 1 (Homo sapiens) (UniProt P28482). To be noted: at 0.1 µM.
Chain of Mitogen-activated protein kinase 1 (Homo sapiens) (P28482 whole entry): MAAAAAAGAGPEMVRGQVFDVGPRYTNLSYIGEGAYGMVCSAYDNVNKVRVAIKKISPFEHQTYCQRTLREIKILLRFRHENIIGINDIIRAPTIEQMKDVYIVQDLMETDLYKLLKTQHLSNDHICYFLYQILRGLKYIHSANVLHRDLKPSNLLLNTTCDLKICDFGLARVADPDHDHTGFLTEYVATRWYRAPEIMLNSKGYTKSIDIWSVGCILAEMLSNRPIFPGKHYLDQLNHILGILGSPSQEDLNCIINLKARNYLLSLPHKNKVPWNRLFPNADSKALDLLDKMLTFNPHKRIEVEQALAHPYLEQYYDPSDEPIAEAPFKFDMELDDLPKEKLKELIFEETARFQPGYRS
For experiment [9] the target is unchanged. To be noted: at 1 µM.
The target of experiment [10] is Mitogen-activated protein kinase 3 (Homo sapiens) (UniProt P27361). To be noted: at 0.1 µM.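 Further: each value is a mean inhibition figure.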
Chain of Mitogen-activated protein kinase 3 (Homo sapiens) (P27361 whole entry): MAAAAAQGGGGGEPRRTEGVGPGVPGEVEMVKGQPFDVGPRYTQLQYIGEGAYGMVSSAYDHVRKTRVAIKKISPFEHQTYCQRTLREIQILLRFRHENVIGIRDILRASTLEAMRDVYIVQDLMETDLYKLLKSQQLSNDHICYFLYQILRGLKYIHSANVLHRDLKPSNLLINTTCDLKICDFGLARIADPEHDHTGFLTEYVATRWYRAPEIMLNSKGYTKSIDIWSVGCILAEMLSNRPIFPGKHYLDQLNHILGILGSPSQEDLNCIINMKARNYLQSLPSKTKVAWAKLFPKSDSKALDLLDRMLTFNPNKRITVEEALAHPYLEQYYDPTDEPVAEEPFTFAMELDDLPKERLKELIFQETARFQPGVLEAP

Chain of Mitogen-activated protein kinase 9 (Homo sapiens) (P45984 whole entry, looked up): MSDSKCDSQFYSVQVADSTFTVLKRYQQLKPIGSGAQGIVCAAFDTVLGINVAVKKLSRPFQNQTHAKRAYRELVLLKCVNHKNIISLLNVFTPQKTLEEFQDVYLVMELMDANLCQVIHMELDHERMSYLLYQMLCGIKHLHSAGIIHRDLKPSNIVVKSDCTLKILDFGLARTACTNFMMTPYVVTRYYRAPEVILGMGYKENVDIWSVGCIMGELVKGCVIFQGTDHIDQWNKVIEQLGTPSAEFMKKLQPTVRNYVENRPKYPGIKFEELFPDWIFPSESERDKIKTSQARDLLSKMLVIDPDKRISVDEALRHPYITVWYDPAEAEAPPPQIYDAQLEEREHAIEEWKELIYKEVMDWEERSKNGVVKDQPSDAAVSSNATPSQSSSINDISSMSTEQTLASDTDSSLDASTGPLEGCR
Chain of Glycogen synthase kinase-3 beta (Homo sapiens) (P49841 whole entry, looked up): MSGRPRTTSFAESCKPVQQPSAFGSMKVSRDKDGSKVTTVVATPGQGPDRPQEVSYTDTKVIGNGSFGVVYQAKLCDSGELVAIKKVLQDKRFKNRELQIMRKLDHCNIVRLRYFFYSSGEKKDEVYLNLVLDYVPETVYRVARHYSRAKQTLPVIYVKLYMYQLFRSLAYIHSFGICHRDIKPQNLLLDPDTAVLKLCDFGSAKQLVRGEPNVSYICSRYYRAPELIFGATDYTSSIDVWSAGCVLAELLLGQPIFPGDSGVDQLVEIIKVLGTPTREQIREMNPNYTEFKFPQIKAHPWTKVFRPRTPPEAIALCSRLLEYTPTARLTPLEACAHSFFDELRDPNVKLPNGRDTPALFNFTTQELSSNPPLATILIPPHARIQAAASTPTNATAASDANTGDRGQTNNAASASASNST
Chain of Homeodomain-interacting protein kinase 1 (Homo sapiens) (Q86Z02 whole entry, looked up): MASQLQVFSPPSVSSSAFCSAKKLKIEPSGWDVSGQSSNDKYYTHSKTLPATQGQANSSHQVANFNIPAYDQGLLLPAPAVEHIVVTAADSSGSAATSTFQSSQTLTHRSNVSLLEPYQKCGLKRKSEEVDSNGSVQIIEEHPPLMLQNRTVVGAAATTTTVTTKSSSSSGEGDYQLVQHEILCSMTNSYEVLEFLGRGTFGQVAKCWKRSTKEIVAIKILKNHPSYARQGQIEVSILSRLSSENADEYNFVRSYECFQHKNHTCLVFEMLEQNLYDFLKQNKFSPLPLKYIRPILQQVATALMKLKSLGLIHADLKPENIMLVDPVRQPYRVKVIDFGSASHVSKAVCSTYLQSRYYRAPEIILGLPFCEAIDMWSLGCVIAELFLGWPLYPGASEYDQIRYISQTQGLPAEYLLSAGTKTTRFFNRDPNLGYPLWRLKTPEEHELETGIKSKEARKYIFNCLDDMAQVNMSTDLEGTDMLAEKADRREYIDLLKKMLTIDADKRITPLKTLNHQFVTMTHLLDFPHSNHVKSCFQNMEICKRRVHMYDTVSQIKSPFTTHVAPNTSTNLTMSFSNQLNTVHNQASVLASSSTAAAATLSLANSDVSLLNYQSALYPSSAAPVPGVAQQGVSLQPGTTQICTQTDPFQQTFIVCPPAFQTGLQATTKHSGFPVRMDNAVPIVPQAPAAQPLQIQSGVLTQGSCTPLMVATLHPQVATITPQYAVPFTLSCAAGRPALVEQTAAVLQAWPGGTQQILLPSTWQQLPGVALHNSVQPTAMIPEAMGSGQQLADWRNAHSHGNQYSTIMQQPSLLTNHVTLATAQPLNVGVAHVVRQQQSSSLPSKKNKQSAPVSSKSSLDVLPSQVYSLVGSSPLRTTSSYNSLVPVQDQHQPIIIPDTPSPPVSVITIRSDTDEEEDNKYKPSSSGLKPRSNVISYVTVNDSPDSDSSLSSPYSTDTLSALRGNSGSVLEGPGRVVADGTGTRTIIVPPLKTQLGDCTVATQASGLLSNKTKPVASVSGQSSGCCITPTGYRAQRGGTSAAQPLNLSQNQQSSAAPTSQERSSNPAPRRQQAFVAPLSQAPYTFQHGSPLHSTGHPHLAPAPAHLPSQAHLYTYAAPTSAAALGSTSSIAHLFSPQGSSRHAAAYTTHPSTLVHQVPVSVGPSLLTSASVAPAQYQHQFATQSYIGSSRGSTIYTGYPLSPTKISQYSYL

In the case of `Nc1ccc(C#Cc2cncnc2Nc2ccc(OCc3cccc(F)c3)c(Cl)c2)cc1`, the inhibition (in general, the relative decrease from the control value, in per cent) in experiment [1] is 0.21%; in experiment [2] it was -0.22%; in experiment [3] it was 0.93%; in [4] it was 0.09%; in experiment [5], 0.28%; in [6], 1.88%. In addition, the inhibition was 1.2% in [7], 4.25% in experiment [8], 3.67% in [9] and 3.61% in experiment [10].
Turning to `CN(C)C(=O)O[C@@H]1CN[C@@H](C#Cc2cc3ncnc(Nc4ccc(OCc5cccc(F)c5)c(Cl)c4)c3s2)C1`, the inhibition in experiment [1] is 7.41%; in experiment [2], -3.67%; in [3], -3.81%; in experiment [4] it was -1.55%; in [5], 0.99%; in [6], 3.81%. Also, the inhibition in [7] is 4.77%; in experiment [8], -1.16%; in [9], 1.96%; in experiment [10], 3.17%.
For `COC(=O)c1ccc2c(c1)C(=Cc1cc(Br)c(O)c(Br)c1)C(=O)N2`, the inhibition in experiment [1] came out at 44.2%; in [2], 10.2%; in [3], 60.8%; in experiment [4] it was 4.27%; in experiment [5] it was 35%; in [6], 4.88%. In addition, the inhibition is 11% in experiment [7], 3.12% in experiment [8], 6.19% in experiment [9] and 4.78% in experiment [10].
As for `CCOc1nccc2c1nc(-c1nonc1N)n2CC`, the inhibition in [1] came out at 11.9%; in experiment [2] it was 5.35%; in [3], 9.39%; in experiment [4], 6.7%; in [5], 12.2%; in experiment [6], 1.55%. Moreover, the inhibition came out at 1.43% in experiment [7], 4.78% in experiment [8], 4.07% in experiment [9] and 5.64% in [10].
Regarding `COc1cc2ncnc(Nc3ccc(C)c(O)c3)c2cc1OC`, the inhibition in experiment [1] is 11.2%; in [2], 2.85%; in [3] it was 2.79%; in [4], 3.31%; in experiment [5] it was 9.35%; in experiment [6], 4.57%. Besides, the inhibition in experiment [7] came out at 5.02%; in [8], 5.5%; in experiment [9], 7.98%; in experiment [10], 4.96%.
Turning to `Oc1cccc(-c2nc(-c3ccccc3)[nH]c2-c2ccncc2)c1`, the inhibition was found to be 18.9% in [1]; 1.65% in experiment [2]; 4.29% in experiment [3]; 10.7% in [4]; 44.9% in [5]; 2.02% in experiment [6]. Also, the inhibition in [7] was found to be 10.7%; in [8] it was 5.56%; in experiment [9], 5.82%; in [10], 3.48%.
For the compound `C[C@@H](Oc1cc(-n2cnc3ccc(OC[C@@H](O)CO)cc32)sc1C(N)=O)c1ccccc1Cl`, the inhibition in experiment [1] is 4.23%; in [2], -0.81%; in experiment [3], 4.78%; in experiment [4], 1.18%; in experiment [5], 9.28%; in experiment [6], -0.38%. For the same compound, the inhibition in [7] was -0.96%; in experiment [8] it was -3.13%; in experiment [9], -1.64%; in [10] it was -0.87%.
Consider `COc1cc2ncn(-c3cc(OCc4ccccc4S(C)(=O)=O)c(C#N)s3)c2cc1OC`, for which the inhibition in experiment [1] was 8.83%; in experiment [2] it was 2.2%; in [3] it was 28%; in experiment [4], 52.5%; in [5], 79%; in experiment [6], 2.5%. The inhibition in experiment [7] is 6.08%; in experiment [8], 1.98%; in experiment [9], 5.43%; in [10], 3.11%.
Turning to `NS(=O)(=O)c1ccc(N/N=C2\C(=O)Nc3ccc(Cl)cc32)cc1`, the inhibition in [1] was found to be 54.1%; in experiment [2], 2.46%; in [3], 10.2%; in experiment [4] it was 2.99%; in [5], 7.64%; in experiment [6] it was 3.27%. For the same compound, the inhibition stood at 4.35% in experiment [7], 6.29% in experiment [8], 4.79% in [9] and 4.87% in experiment [10].
In the case of `Cc1ccc(O)cc1Nc1ccnc2ccc(S(C)(=O)=O)cc12`, the inhibition in experiment [1] is 3.47%; in experiment [2], -0.12%; in experiment [3], 1.59%; in [4] it was 2.64%; in experiment [5], 8.27%; in experiment [6] it was 4.77%. The inhibition was found to be 5.22% in experiment [7], 5.91% in experiment [8], 5.63% in experiment [9] and 5.26% in [10].
Consider `Cc1ccc2c(-c3ccnc(Nc4ccc5c(c4)OCCO5)n3)c(-c3ccc(C(F)(F)F)cc3)nn2n1`, for which the inhibition in [1] is 10.2%; in experiment [2] it was -4.36%; in experiment [3], 0.03%; in experiment [4], -0.51%; in [5], -0.85%; in [6], -0.33%. Further, the inhibition in experiment [7] was found to be 4.2%; in [8] it was 1.99%; in experiment [9] it was 2.01%; in experiment [10], 2.57%.
Regarding `COc1ccc(-c2nn3ncccc3c2-c2ccnc(Nc3cccc(C(F)(F)F)c3)n2)cc1`, the inhibition in [1] was 3.78%; in experiment [2], 0.13%; in experiment [3], -1.85%; in experiment [4] it was 0.75%; in experiment [5], 1.33%; in experiment [6], 3.29%. The inhibition in [7] stood at 8.16%; in experiment [8], 6.52%; in [9], 5.12%; in experiment [10], 0.87%.
On to `Nc1nccc(-c2c(-c3ccc(F)cc3)nn3cc(C(F)(F)F)ccc23)n1`, for which the inhibition is -1.01% in experiment [1]; -6.6% in experiment [2]; -1.23% in experiment [3]; -0.17% in [4]; 0.63% in experiment [5]; 2.4% in [6]. The inhibition in experiment [7] is 4.47%; in [8] it was -0.05%; in experiment [9], 0.2%; in [10], 3.72%.
As to `Cc1cc(O)cc(C)c1/C=C/c1cncc(C(=O)N(C)C)c1`, the inhibition in experiment [1] was 9.44%; in experiment [2] it was 0.32%; in experiment [3] it was 4.88%; in experiment [4] it was 4.28%; in experiment [5], 7.94%; in experiment [6] it was -0.29%. In addition, the inhibition came out at 2.38% in experiment [7], 2.76% in experiment [8], 2.51% in [9] and 3.48% in experiment [10].
`CS(=O)(=O)Nc1cccc(-c2ccc3c(NC(=O)C4CC4)n[nH]c3c2)c1`: the inhibition in [1] was 9.5%; in experiment [2] it was -3.76%; in experiment [3], 0.93%; in [4] it was -0.79%; in experiment [5] it was -0.86%; in [6], 2.2%. In addition, the inhibition in [7] was 0.27%; in experiment [8], -0.71%; in experiment [9] it was 1.14%; in experiment [10] it was 2.44%.
With `Cc1cc(Cl)cc2c1NC(=O)C2=NNc1ccc(S(N)(=O)=O)cc1`, the inhibition was 5.76% in experiment [1]; 1.47% in experiment [2]; 1.67% in experiment [3]; 0.61% in experiment [4]; 2.42% in [5]; -0.14% in experiment [6]. Besides, the inhibition is 2.41% in [7], 4.09% in experiment [8], 2.74% in experiment [9] and 2.98% in experiment [10].
